HT1080 IDH1KD tx: HT-1080 IDH1 knockdown cell toxicity (counter line); HT-1080 IDH1 knockdown viability, ATP luminescence, 48 h; Potency, µM (titrated, usually from 46.1 µM), for the others: at the highest dose activity, negative = toxicity, most hits filed as cytotoxic; 360,000 tested, 2% active; AID 686971;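 also: potency is read from the fitted curve at half-maximal effect; 0% = DMSO wells and -100% = cell-free medium wells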
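Assay cells: HT-1080 with IDH1 knockdown, 750 per well, RPMI/5% FBS. Exposure: 48 h at 37 °C following 2 h pre-incubation. Read: CellTiter-Glo luminescence; fitted concentration-response, curve class assigned.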
HT1080NT lethal: kills 2HG-producing HT-1080-NT fibrosarcoma cells | Potency, µM (top dose mostly 46.1 µM), inactives show at the top dose activity, negative = less viability, most hits filed as cytotoxic | HT-1080-NT fibrosarcoma viability, CellTiter-Glo ATP luminescence, 48 h | 360,000 tested, 1.6% active | AID 686970;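 also: NT is the 2HG producing partner of a matched IDH1 knockdown line; potency is read from the fitted curve at half-maximal effect; 0% = DMSO-treated cells and -100% = media-only wells without cells; nearly all actives have a fitted effect of over 55% in size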
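Fibrosarcoma NT cells, 750 per well in 5% FBS RPMI, were exposed to compound for 48 hours. Viability: CellTiter-Glo luminescence.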
IL1B secr inh: inflammasome signaling inhibition, IL-1 beta readout | activity change, % at 57.5 µM | AID 743279 | 360,000 tested, 4.7% active | THP-1 LPS/ATP IL-1B secretion, AlphaLISA, 16 h; stronger effect = lower value; in the data active = activity change below about -50%; inconclusive = mostly about -30% to -49%
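THP-1 cells pretreated 1 hr with compounds (up to 57.5 uM final), then stimulated with LPS (250 ng/mL final) plus ATP (1.25 mM final); secreted IL-1B measured by AlphaLISA after 16 hr, decreased signal indicating inhibition.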
TDP1 cell noCPT: qHTS for Inhibitors of human tyrosyl-DNA phosphodiesterase 1 (TDP1): qHTS in cells in absence of CPT; DT40 Tdp1-/- hTDP1 cells, no CPT, ATP luminescence, 48 h; 420,000 tested, 15% active; Potency, µM (highest dose often 46.2 µM), for inactives: at the top dose activity change, negative = growth inhibition, most hits filed as inhibitors; also: potency is read from the fitted curve at half-maximal effect; nearly all actives have a fitted effect of over 55% in size
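DT40 Tdp1-/-;hTDP1 cells, no CPT (DMSO vehicle only), 400 cells/well; compounds pin-transferred; ≥48 hr, 37 °C; CellTiter-Glo 30 min RT dark, luminescence read.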
ELG1 DNA repair: ELG1-dependent DNA repair inhibition; AID 504467; HEK293T ELG1-luciferase reporter, luminescence, 16 h; DNA damage induced by 5-fluorouridine; Potency, µM (titrated, usually from 46.1 µM), inactives show top-dose activity change, negative = inhibition, hits mostly inhibitors; 330,000 tested, 2.3% active; also: potency is read from the fitted curve at half-maximal effect; nearly all actives have a fitted effect of over 55% in size
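Step one: seed 2,000 cells per well. Step two: pin-transfer compound or DMSO alongside 5-fluorouridine. Step three: incubate 16 hr, 37 °C, 5% CO2. Step four: add ONE-Glo, wait 30 min, read luminescence.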
DT40 TDP1 CPT: growth inhibition of DT40 Tdp1-/-;hTDP1 cells with camptothecin (screen for TDP1 inhibitors); chicken DT40 Tdp1-/-;hTDP1 cells + 20 nM CPT, ATP luminescence, 48 h; Potency, µM (series often up to 46.2 µM), inactives show top-dose activity change, negative = growth inhibition, hits mostly inhibitors; 420,000 tested, 12% active; AID 686979; also: potency is read from the fitted curve at half-maximal effect; nearly all actives have a fitted effect of over 55% in size
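Cell growth measured by CellTiter-Glo luminescence after a minimum 48 h, 37 C compound exposure with 20 nM CPT in Tdp1-knockout DT40 cells stably expressing hTDP1, seeded 400/well; qHTS titration format.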
* hit, by the source's call. Shown are actives, neighbours in structure and some others; about 19% of the full set was active somewhere. Unless noted, calls follow the shape of the dose curve; as a rule, active = well fitted curve in the direction sought with a large enough effect; inconclusive = small, poorly fitted or top-dose-only effect, or another doubt; inactive = no such curve, though single readings can be large; an effect the other way counts as inactive or inconclusive. Unless noted, % is scaled to controls: 0 for no effect and ±100 for the full control effect.

Cc1nnc(NC(=O)CC23CC4CC(CC(C4)C2)C3)s1 was read as HT1080 IDH1KD tx -3%, HT1080NT lethal -7%, IL1B secr inh 36, TDP1 cell noCPT inconclusive, ELG1 DNA repair 1% and DT40 TDP1 CPT -27%.
Screening O=C1NC(Cc2ccc(O)cc2)c2nc3ccc(Br)cc3c(=O)n2-c2cc3ccccc3cc21 (stereo not drawn) returned HT1080 IDH1KD tx 13µM*, HT1080NT lethal 16µM*, IL1B secr inh -24, TDP1 cell noCPT 9.2µM* and DT40 TDP1 CPT 12µM*.
Cn1c(=O)[nH]c(=O)c2c1nc(N1CCCCCC1)n2CCSc1nc2ccccc2o1 was read as HT1080 IDH1KD tx 9%, HT1080NT lethal 5%, IL1B secr inh 17, TDP1 cell noCPT -11%, ELG1 DNA repair 11% and DT40 TDP1 CPT -14%.
Screening CC(=O)OCC(=O)C12OC(C)(C)OC1CC1C3CC=C4CC(O)CCC4(C)C3CCC12C (stereo not drawn) returned HT1080 IDH1KD tx -7%, HT1080NT lethal -9%, IL1B secr inh 2, TDP1 cell noCPT inconclusive and DT40 TDP1 CPT inconclusive.
Screening CC(=O)Nc1ccc(S(=O)(=O)Nc2cccc(S(=O)(=O)N(C)c3ccccc3)c2)cc1 returned HT1080 IDH1KD tx -12%, HT1080NT lethal -4%, IL1B secr inh 4, TDP1 cell noCPT inconclusive, ELG1 DNA repair -15% and DT40 TDP1 CPT inconclusive.
For CCc1ccc(-c2nn(CC(=O)Nc3ccccc3)c3c2cnc2ccc(F)cc23)cc1 the results were TDP1 cell noCPT -19% and DT40 TDP1 CPT -27%.
`O=C(O)Cc1ccc(O)cc1` gave HT1080 IDH1KD tx 17%, HT1080NT lethal 22%, IL1B secr inh -9, TDP1 cell noCPT -1% and DT40 TDP1 CPT -2%.
`CCOC(=O)C1=C(C)NC(C)=C(C(=O)OCC)C1C(=O)OCC(=O)N1CCOCC1` gave HT1080 IDH1KD tx 21%, HT1080NT lethal 12%, IL1B secr inh 3, TDP1 cell noCPT 19%, ELG1 DNA repair 8% and DT40 TDP1 CPT -1%.
CC(C)C[C@@H]1O[C@H](CCc2ccccc2)Cc2[nH][nH]c(=O)c21 was read as HT1080 IDH1KD tx -11%, HT1080NT lethal -2%, IL1B secr inh 10, TDP1 cell noCPT inconclusive and DT40 TDP1 CPT inconclusive.
CCN(CC)CCOc1ccc2c(c1)C(=NO)c1cc(OCCN(CC)CC)ccc1-2 was read as HT1080 IDH1KD tx 7.1µM*, HT1080NT lethal 10µM*, IL1B secr inh -105*, TDP1 cell noCPT 18µM*, ELG1 DNA repair inconclusive and DT40 TDP1 CPT 18µM*.
For Cc1cn([C@H]2C[C@H](O)[C@@H](CCC(=O)NCC(c3ccccc3)c3ccccc3)O2)c(=O)[nH]c1=O the results were HT1080 IDH1KD tx 13%, HT1080NT lethal 7%, IL1B secr inh 15, TDP1 cell noCPT 16% and DT40 TDP1 CPT -2%.
`CCC(=O)N1CCc2cc(Br)cc(S(=O)(=O)CCC(=O)Nc3cccc(C)c3C)c21` gave TDP1 cell noCPT -26% and DT40 TDP1 CPT -7%.
`CC1=CC(=O)C(Sc2ccc(C)cc2)=CC1=O` gave HT1080 IDH1KD tx inconclusive, HT1080NT lethal 21µM*, IL1B secr inh -78*, TDP1 cell noCPT 1.6µM* and DT40 TDP1 CPT 1.8µM*.
For CCCCc1nnc(SCC(=O)Nc2nccs2)n1C the results were HT1080 IDH1KD tx 7%, HT1080NT lethal 3%, IL1B secr inh 16, TDP1 cell noCPT 27%, ELG1 DNA repair -2% and DT40 TDP1 CPT -8%.
`O=C(Nc1nc2cc(Cl)ccc2s1)C1CCCN(S(=O)(=O)c2cccc3cccnc23)C1` (stereo not drawn) gave HT1080 IDH1KD tx inconclusive, HT1080NT lethal -3%, IL1B secr inh -19, TDP1 cell noCPT 16µM*, ELG1 DNA repair 16µM* and DT40 TDP1 CPT 21µM*.
Screening CC(C)OCCCn1c(SCC(=O)N2CCc3ccccc32)nc2ccccc2c1=O returned HT1080 IDH1KD tx inconclusive, HT1080NT lethal -19%, IL1B secr inh 0, TDP1 cell noCPT 12µM*, ELG1 DNA repair -14% and DT40 TDP1 CPT inconclusive.
CCN(CC)c1ccc(NC(=O)C(NS(=O)(=O)c2cccs2)C(C)C)c(C)c1 (stereo not drawn) was read as TDP1 cell noCPT 21µM* and DT40 TDP1 CPT 21µM*.
For Cc1ccccc1CNC(=O)Cc1ccc(NC(=O)N2CCCCc3ccccc32)cc1 the results were TDP1 cell noCPT 18µM* and DT40 TDP1 CPT inconclusive.
`Fc1ccc(Cn2nnnc2C(c2cccs2)N2CCN(C3CCCCC3)CC2)cc1` (stereo not drawn) gave HT1080 IDH1KD tx -1%, HT1080NT lethal 0%, IL1B secr inh 0, TDP1 cell noCPT 16µM*, ELG1 DNA repair -4% and DT40 TDP1 CPT 15µM*.
`COc1ccc(C(=O)Nc2nnc(SCC(=O)NCc3ccco3)s2)c(OC)c1` gave HT1080 IDH1KD tx 8%, HT1080NT lethal 6%, IL1B secr inh -30, TDP1 cell noCPT inconclusive, ELG1 DNA repair inconclusive and DT40 TDP1 CPT inconclusive.
NC(=O)[C@@H]1CCCN1Cc1c(C(=O)N2CCc3ccccc3C2)nc2ccc(Cl)cn12 was read as HT1080 IDH1KD tx 2%, HT1080NT lethal 8%, IL1B secr inh 40, TDP1 cell noCPT 26%, ELG1 DNA repair 1% and DT40 TDP1 CPT -17%.
For CC(C)NC(=S)N/N=C/c1c[nH]c2ccccc12 the results were HT1080 IDH1KD tx 7%, HT1080NT lethal 2%, IL1B secr inh 16, TDP1 cell noCPT 3.7µM*, ELG1 DNA repair inconclusive and DT40 TDP1 CPT 4.6µM*.
`Cc1cc(C)n(Cc2cccc(C(=O)N/N=C/c3ccncc3)c2)n1` gave HT1080 IDH1KD tx 8%, HT1080NT lethal 16%, IL1B secr inh 26, TDP1 cell noCPT 10%, ELG1 DNA repair inconclusive and DT40 TDP1 CPT -13%.
COc1ccc(-n2cc(C(=O)N(CCN(C)C)Cc3ccccc3)c3ccccc3c2=O)cc1 was read as TDP1 cell noCPT inconclusive and DT40 TDP1 CPT -27%.
Screening Cc1ccccc1C1C(C#N)=C2NC(=O)c3c(sc4c3CCCCC4)N2C2=C1C(=O)CC(C)(C)C2 (stereo not drawn) returned ELG1 DNA repair 12%.
Screening CC(C)(C)NC(=O)COC(=O)c1ccccc1Nc1ccc(SC(F)F)cc1 returned HT1080 IDH1KD tx -13%, HT1080NT lethal -21%, IL1B secr inh 13, TDP1 cell noCPT 16µM*, ELG1 DNA repair inconclusive and DT40 TDP1 CPT inconclusive.
